An excerpt weighted towards active compounds, which were near 1.1% of everything screened.
A1 inh: inhibitors of the anti-apoptotic protein A1, read as caspase activation; caspase activation, % (test concentration not listed); MEF A1-2A-BIM cells, Caspase-Glo 3/7 luminescence, 3 h; percent of clofoctol response, vehicle zero; 330,000 tested, 0.066% active;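 active = over half of replicate activation scores above 10%, or exactly half above 10 with the replicate mean above 10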
MIN6 prolif-1: induces beta-cell replication in MIN6 cells | 330,000 tested, 0.29% active | MIN6 cells proliferation, ATPlite luminescence, 48 h; cells starved in 0.2% serum; 100% = growth in 10% serum | AID 2380 | proliferation, % at 10 µM;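 active = compounds whose signal lies at least 3.5 SD above the mean of all wells on their plate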;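 note: 0% = DMSO-treated cells in low-serum medium and 100% = 10% serum control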
APOBEC3G inh: blocks human APOBEC3G single-stranded DNA deamination; Q9HC16; recombinant A3G, ssDNA deamination FAM/TAMRA fluorescence; inhibition, % at 20 µM; 330,000 tested, 0.28% active; AID 493012;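 active = inhibition of at least 40% at 20 µM, with no more than 30% in the related APOBEC3A deaminase screen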;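 note: plate controls were DMSO wells with A3G for no effect and wells lacking A3G enzyme for full effect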
Target sequence (Q9HC16 whole entry, looked up): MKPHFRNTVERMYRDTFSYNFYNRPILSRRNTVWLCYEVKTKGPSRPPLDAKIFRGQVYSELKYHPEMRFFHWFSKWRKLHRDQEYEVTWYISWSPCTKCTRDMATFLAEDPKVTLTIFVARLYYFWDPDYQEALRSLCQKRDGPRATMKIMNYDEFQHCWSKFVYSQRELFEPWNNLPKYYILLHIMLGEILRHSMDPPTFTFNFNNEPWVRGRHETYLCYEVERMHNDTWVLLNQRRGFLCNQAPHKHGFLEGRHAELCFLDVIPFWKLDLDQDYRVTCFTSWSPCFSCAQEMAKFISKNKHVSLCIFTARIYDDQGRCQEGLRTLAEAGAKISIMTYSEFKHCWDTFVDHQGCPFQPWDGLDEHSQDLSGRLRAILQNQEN
A3A deaminase: human APOBEC3A DNA deaminase inhibition; inhibition, % at 20 µM; AID 493011; recombinant A3A, FAM/TAMRA ssDNA deamination fluorescence; 330,000 tested, 0.41% active;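 active = at least 40% inhibition at 20 µM here, with at most 30% in a related deaminase screen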;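 note: plate controls were A3A with DMSO for no effect and wells lacking A3A enzyme for full effect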
Target sequence (P31941 whole entry, looked up): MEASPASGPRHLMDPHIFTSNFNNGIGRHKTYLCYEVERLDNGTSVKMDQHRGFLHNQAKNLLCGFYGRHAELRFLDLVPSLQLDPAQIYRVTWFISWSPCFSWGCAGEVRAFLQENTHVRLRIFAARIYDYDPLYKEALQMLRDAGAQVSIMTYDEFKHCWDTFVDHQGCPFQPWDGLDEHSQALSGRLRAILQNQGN
MIN6 prolif-2: MIN6 beta-cell replication induction, confirmed | proliferation increase, % at 50 µM | MIN6 beta-cell proliferation, ATPlite luminescence, 48 h; cells kept in 0.2% serum; scaled between 0.2% and 10% serum | AID 463095 | shares compounds with MIN6 prolif-1 | 920 tested, under 10 active;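 active = proliferation increase above 40% at any of the four tested concentrations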
Numbers without * were called inactive; · = not tested or not shown.

SMILES	A1 inh	MIN6 prolif-1	APOBEC3G inh	A3A deaminase	MIN6 prolif-2
CCn1c(=O)c2c(nc(SCC(=O)NC3CCCC3)n2C)n(C)c1=O	1	1	-11	-3	·
CCOc1ccc(C(C(=O)NC2CCCC2)N(C(=O)c2snc(C(N)=O)c2N)c2cccc(O)c2)cc1 (stereo not drawn)	0	0	0	4	·
CCOC(=O)c1c(C)nc2sc3c(c2c1-c1ccc(OC)cc1)NC(c1ccccc1)NC3=O (stereo not drawn)	0	9.2*	-6	-3	8
Cc1ccccc1C(=O)OCC(=O)NCC1COc2ccccc2O1 (stereo not drawn)	·	12*	-11	-2	-5
CC(C)CCn1c(SCc2ccc(Cl)cc2)nc2c1c(=O)[nH]c(=O)n2C	1	3	19	-2	·
O=C(Nc1ccc(-c2cn3ccsc3n2)cc1)C1CCCC1	-11	0	3	10	·
O=C(NCc1ccccc1)C1CCCN(c2ncnc3c2nc2n3CCCCC2)C1 (stereo not drawn)	-1	2	-5	-3	·
COc1ccc(C(=O)N=C2SC3CS(=O)(=O)CC3N2c2ccc(N(C)C)cc2)cc1OC (stereo not drawn)	-1	14*	-1	0	3
Clc1ccc(-c2cnc3ccccc3n2)cc1	-7	5.4*	-4	1	-1
COc1ccc(S(=O)(=O)N2CCCOC2CNC(=O)C(=O)NCCc2ccco2)cc1C (stereo not drawn)	1	2	-11	-2	·
COc1ccc(N(CC(=O)NCCc2ccccc2)C(=O)c2csnn2)cc1OC	0	6.2*	-8	-4	0
C=CCc1ccccc1Oc1cc(OC)nc(N)n1	·	1	-7	-3	·
COc1cccc(OCC(=O)Nc2c3c(nn2-c2ccccc2)CS(=O)(=O)C3)c1	0	3	-4	2	·
CCNC(=O)c1sc(=S)n(CC)c1N	0	-3	-1	2	·
C=CCNc1nc(N)c([N+](=O)[O-])c(NCc2ccccc2)n1	0	8.3*	17	5	2
C/C=C/c1ccc(OCC(=O)OCc2csc(CC(=O)Nc3ccccc3C)n2)c(OC)c1	0	1	-3	0	·
CCOc1ncccc1C(=O)Nc1ccc(C)cn1	-1	11*	-8	0	2
COc1ccc(C(C)(C)C)cc1NC(=O)CCCN1C(=O)NC(C)(C)C1=O	0	-2	1	-1	·
CCCC1=[N+](CC(=O)c2ccccc2)CCn2c(C)ccc21	0	-5	-9	-7	·
O=C(O)c1[nH]c2ccccc2c1C(c1ccccc1)c1c(C(=O)O)[nH]c2ccccc12	-1	-2	-5	-1	·
COCCn1c(N2CCN(c3ccc(OC)cc3)CC2)nc2c1c(=O)n(C)c(=O)n2C	1	1	-7	-2	·
CC(C)(C)c1cc(/C=C2\NC(=O)NC2=O)cc(C(C)(C)C)c1O	0	-4	-7	0	·
CCOc1nc(Nc2ccccc2F)nc(OCC)n1	-1	5.0*	1	2	-2
CCn1c(SCC(=O)N/N=C/c2ccc(OC)c(OC)c2)nc2ccccc21	-1	7.8*	4	1	1
CC(C)CNC(=O)COC(=O)c1ccccc1SCC(=O)NCC(C)C	1	7.8*	-1	2	2
SMILES	A1 inh	MIN6 prolif-1	APOBEC3G inh	A3A deaminase	MIN6 prolif-2
Cc1cnc(NC(=O)C2CC=CCC2)s1 (stereo not drawn)	-1	-2	-14	7	·
Cc1cccc(COC(=O)CCCNC(=O)c2ccc(Cl)cc2)c1	0	-3	-9	-2	·
COC1=CC(=O)OC12CCCCC2	0	8.2*	-5	-1	1
CCOC(=O)C1CCCN(C2CC(=O)N(c3ccc(N4C(=O)CC(N5CCCC(C(=O)OCC)C5)C4=O)cc3)C2=O)C1 (stereo not drawn)	0	9.5*	2	4	-1
COc1ccccc1N1CCN(C(=O)CN(C)S(=O)(=O)c2cc(C)ccc2OC)CC1	0	-3	-8	-4	·
Cc1ccc2c(c1)N(C(=O)CCC(=O)O)CCO2	1	1	5	-2	·
CCCc1cc(=O)[nH]c(SCC(=O)c2ccc3c(c2)OCCO3)n1	1	0.0*	0	-3	-6
Cc1ccccc1CNC(=O)c1ccccc1N	·	8.4*	-3	2	-2
O=C(NNC(=O)C1CC(c2cccnc2)=NO1)Nc1cccc(F)c1 (stereo not drawn)	0	5.6*	-5	2	1
O=C(NC1CCCC1)C(c1ccncc1)N(C(=O)c1csnn1)c1ccc(F)c(Cl)c1 (stereo not drawn)	1	5.9*	-1	0	0
CCOC(=O)c1c(NC(=O)C(C)N2CCN(S(=O)(=O)c3cccs3)CC2)sc2c1CCC(C)C2 (stereo not drawn)	-1	5.5*	-3	2	-1
CCC1(c2ccc(F)cc2)NC(=O)N(CC(=O)N2CCN(C(=O)c3cccs3)CC2)C1=O (stereo not drawn)	·	6	-9	1	·
COc1ccccc1C(=O)NCCC(=O)NCc1cccs1	0	0	-4	-2	·
CC(C)(C)[C@H](N)C(=O)N[C@H]1CCC2C3CC=C4C[C@@H](O)CC[C@]4(C)C3CC[C@@]21C (stereo partly drawn)	11*	-6	-10	-3	·
CCCCC(=O)Nc1ccccc1C#N	1	5.8*	-12	-5	-1
CNC(=O)CC1C(=O)N(c2ccc(Cl)cc2)C(=S)N1NC(=O)c1cccc(F)c1 (stereo not drawn)	1	9.8*	-6	-3	-6
CCn1c(CNC(=O)c2ccccc2OC)nnc1SCC(=O)c1ccc(F)cc1	0	5.8*	-16	1	2
CC(NCc1ccccc1)C1COc2ccccc2O1 (stereo not drawn)	1	5.5*	-7	-2	0
CC(C)C[C@H](NC(=O)NCc1ccc(Cl)cc1)C(=O)O	0	10*	-1	0	-2
CCCC[n+]1ccn(-c2nc3ccccc3nc2[N-]S(=O)(=O)c2ccc(Cl)cc2)c1	1	2	-9	-4	·
CCC(=O)Nc1cc(C(=O)O)ccc1Sc1ccc(C)cc1	-1	7.5*	1	6	0
CCCC(=O)Nc1cc(C(=O)O)ccc1Sc1ccc(C)cc1	0	2	-6	1	·
Cc1[nH]c2ccc(C(=O)OC(C)C(=O)NC3CCCCC3C)cc2c1C (stereo not drawn)	0	13*	1	-1	-6
Cc1ccc(C(=O)N[C@H](C(=O)OCc2cc(=O)n3c(n2)sc2ccccc23)C(C)C)cc1	0	0	9	19	·
CCOc1ccccc1N(CC(=O)NCCc1ccc(OC)c(OC)c1)S(=O)(=O)c1ccccc1	0	7.1*	-7	-4	-1

Screening data as filed in PubChem BioAssay.
